Rows were chosen to be rich in hits. Some 1.4% of all compounds tested hit in one or more screens of this group.
BRCA1 expr act: increases BRCA1 expression; MCF7-BRCA1-FFLuc reporter, luminescence, 48 h; response scale: scaled: vehicle 0%, 10 µM genistein 100%; Potency, µM (series often up to 46.1 µM), inactives show top-dose activation, most hits filed as activators; hit rate 1.1% among 380,000; AID 624202; also: potency is read from the fitted curve at half-maximal effect; nearly all actives have a fitted effect of over 80% in size
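Compounds are tested at multiple concentrations on MCF7 BRCA1-luciferase reporter cells seeded at 2000 per well; after 48 h, a single luminescence end-point is taken and curves fitted to the normalized data.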
p53 reactivator: mutant p53 re-activation in reporter cells; Potency, µM (top dose mostly 92.2 µM), for inactives: at the highest dose activity change, positive = activation, most hits filed as activators; hit rate 0.063% among 320,000; H1299 p53-A138V BP100-luciferase reporter, luminescence, 24 h; AID 504706; also: potency is read from the fitted curve at half-maximal effect; % of control where 0% means no effect; nearly all actives have a fitted effect of over 45% in size
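H1299 (p53-null), stable ts p53-A138V + BP100-Luc; 1000 cells/well, Opti-MEM/10% FBS; cpd 4 pt, 1:5; 24 h, 37 deg C, 5% CO2; detection reagent 10 min RT; luminescence.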
TCR act: T cell receptor activation. Potency, µM (top dose mostly 9.22 µM), without a hit: at the highest dose activation of IL-2 secretion, most hits filed as activators. primary human leukocytes, anti-CD3, IL-2 HTRF, 48 h. 330,000 tested, under 10 active; also: % of control where 0% means no effect
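HTRF read-out of IL-2 secretion: europium cryptate donor excited at 320nm, d2 acceptor emission at 665nm. Cells were primary human leukocytes incubated 48 hr with compounds and a-CD3 beads, supplying TCR signal only.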
uPA generation: inhibitors of cell surface uPA generation | cell surface uPA generation assay, qHTS | Potency, µM (series often up to 38.3 µM), for the others: at the highest dose activity change, negative = inhibition, hits mostly inhibitors | hit rate 0.31% among 330,000 | AID 540303; active = well fitted inhibition curve with a large enough effect; inconclusive = small, poorly fitted or top-dose-only effect; inactive = no such curve, though single readings can be large or run the other way; tested in mouse RAW 264.7 cells; also: potency is read from the fitted curve at half-maximal effect; % is scaled to controls: 0 for no effect and ±100 for the full control effect; nearly all actives have a fitted effect of over 55% in size
IL-2 act: activates IL-2 in a cell-based reporter assay. IL-2 activation reporter assay, cell-based qHTS; stimulated with anti-CD3/CD4/CD28 beads; in transgenic mouse T cells. activation, % (series mostly up to about 46 µM). hit rate 0.065% among 360,000. AID 652025; in the data active = activation above about 50%; inconclusive = mostly about 30% to 49%; also: 0% is about no effect
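Quantitative HTS in unstimulated transgenic mouse T cells, with memory T cells as non-tolerant control and PMA/ionomycin as tolerance-bypass control. Compound pretreatment lasted 60 minutes before 18 h bead stimulation; EGFP/DsRed fluorescence read.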
Active calls of the source: *; ? = inconclusive; · = not tested or not shown; [ ] = another dose, or the depositor's remark. Unless noted, calls follow the shape of the dose curve; as a rule, active = well fitted curve in the direction sought with a large enough effect; inconclusive = small, poorly fitted or top-dose-only effect, or another doubt; inactive = no such curve, though single readings can be large; an effect the other way counts as inactive or inconclusive.

SMILES	BRCA1 expr act	p53 reactivator	TCR act	uPA generation	IL-2 act
CC(CNC(=O)c1cnn(-c2ccc(F)cc2)c1-n1cccc1)c1ccccc1 (centres undefined)	-27%	·	·	·	·
CCOC(=O)CN1C(=O)S/C(=C/c2ccc3c(c2)n(C)c(=O)n3C)C1=O	5µM*	?	1%[46.1 µM]	-7%	1
Cc1ccc(/C=C/C(=O)NC2=NCCS2)cc1	19%	?	-7%[46.1 µM]	10µM*	-2
COc1cc(Cl)c(NC2=CC(=O)C(=O)c3ccccc32)c(OC)c1	-103%	3%	-1%	3.2µM*	0
CCCCCOc1ccc(CN2CCOCC2)cc1Cl	8.9µM*	?	5%	4%	-3
COc1ccc(Cc2c(-c3ccc(F)cc3)nc3ccc(Br)cn23)c(C)c1	8.9µM*	·	·	·	0
Cc1cc2c(cc1S(=O)(=O)CCC(=O)N1CCCC(C)C1)OCC(=O)N2 (centres undefined)	10%	·	·	·	·
CCCCCn1c(CCCNC(=O)c2ccccc2)nc2ccccc21	-27%	·	·	·	·
S=C(NCCc1cccc(Cl)c1)NC1CCCCC1	3.2µM*	?	-2%	4%	-3
CCN(C(=O)CSc1nc2ccccc2n1CC(=O)NCc1ccc(OC)cc1)c1ccccc1	16%	·	·	·	·
Cc1ccc(F)cc1NC(=O)COC(=O)c1ccc(S(C)(=O)=O)c([N+](=O)[O-])c1	0%	·	·	·	·
Cc1noc(/C=C/c2cccnc2)c1[N+](=O)[O-]	-72%	-14%	-2%	7.9µM*	-2
O=C(NCC1CCCO1)c1ccc2c3n(nc2c1)-c1ccccc1CO3 (centres undefined)	2.5µM*	12%	-6%	?	-1
CCOC(=O)c1ccccc1NC(=O)COC(=O)CC(C)(C)CC1=NS(=O)(=O)c2ccccc2N1	0%	·	·	·	·
CC(=O)Cn1nnc2sc3c(c2c1=O)CCC(C(C)(C)C)C3 (centres undefined)	92%	16%	-6%	-8%	0
CCCNC(=O)C1CCC(Cn2c(=O)c3sccc3n(CC(=O)NCc3cccc(OC)c3OC)c2=O)CC1 (centres undefined)	3%	·	·	·	·
Cc1oc2c(c(=O)c1C)C(=O)CC(c1ccccc1)C2 (centres undefined)	-38%	11%	-19%	-5%	-2
CCC(CO)Nc1ccn2nc(-c3cccs3)cc2n1 (centres undefined)	5.6µM*	·	·	·	0
c1ccc(NNC2=NCCS2)cc1	-1%	-2%	0%	-4%	1
COc1ccc(C(=O)O/N=C(/c2cccs2)C(C)(C)C)cc1	17%	1%	-7%	4%	0
CCCCN(Cc1ccccc1)S(=O)(=O)c1ccc2c(c1)CC(C)N2C(=O)CC (centres undefined)	10%	·	·	·	·
CN(C(=O)COC(=O)c1ccc([N+](=O)[O-])cc1N)c1ccccc1	-6%	7%	1%	·	77*
COc1ccccc1C(=O)Nn1cnc2ccccc2c1=O	10µM*	25%	-4%	-10%	-1
Cc1cc(Sc2nnc(N)s2)c2ccccc2n1	-58%	-14%	-2%	3.2µM*	-4
CSc1cccc(NC(=O)c2sc3nc4n(c(=O)c3c2C)CCC4)c1	8.9µM*	22%	-3%	-6%	0
SMILES	BRCA1 expr act	p53 reactivator	TCR act	uPA generation	IL-2 act
COc1ccc(/C(N)=N/OC(=O)Cc2cccs2)cc1	8.9µM*	?	3%[46.1 µM]	6%	-4
COc1ccccc1C1c2c(-c3ccc(Cl)cc3)n[nH]c2C(=O)N1c1ccc(C)cc1 (centres undefined)	-64%	·	·	·	·
O=C(Nc1ccc(-c2nc3cccnc3s2)cc1)C1CCCO1 (centres undefined)	-14%	·	1%	2.5µM*	-3
COc1cc(Cl)c(C)cc1NC(=O)CN1c2ccccc2S(=O)(=O)c2ccccc21	-6%	·	·	·	·
CCc1ccc(NC(=O)c2ccc3c(=O)n4nc(Nc5ccccc5C)sc4nc3c2)cc1	2%	·	·	·	·
CC(C)CCn1cnc2c(cnn2-c2ccc(F)cc2)c1=O	8.9µM*	?	0%	-7%	1
Cc1cc(Cl)c2oc(C(=O)N(C)C3CCOC3)c(C)c2c1 (centres undefined)	2.5µM*	?	1%	-10%	-4
CCCN1C(=O)C(=O)c2cc(C)ccc21	-18%	17%	7%	3.2µM*	-3
O=C(Nc1ccccc1C(=O)O)c1ccc(NC(=O)C2CC2)cc1	14%	-4%	4%	7.9µM*	-4
O=C(CSc1nnc(NC(=O)c2ccccc2F)s1)NCc1ccco1	72%	25%	-4%	7.9µM*	-3
Cc1ccc(Nc2nc(COC(=O)COc3ccc(C=O)cc3)cs2)cc1	?	?	3%[46.1 µM]	2%	2
C=CCSc1nnc(-c2ccc([N+](=O)[O-])cc2)o1	10µM*	?	-47%	-12%	-1
CCOc1ccccc1NC(=O)CSc1nc2c(oc3ccccc32)c(=O)n1-c1ccc(C)c(C)c1	0%	·	·	·	·
C=CC[n+]1c(-c2ccc(C)cc2)csc1Nc1ccc(NC(C)=O)cc1	-77%	-9%	-2%	7.1µM*	0
C/C=C/c1ccc(O)c(OC)c1	4%	4%	6%	-27%	-2
Cc1cccc(-c2ncc(S(=O)(=O)C(C)(C)C)c(N)n2)c1	5µM*	9%	-6%	6%	-4
O=C(CCSc1ccccc1)NCCSCc1ccccc1	4%	8%	-1%[46.1 µM]	7%	2
O=C(CSc1nnc(-c2ccccn2)o1)Nc1ccc(F)cc1	114%	?	6%	-12%	-2
CCn1cc(C(=O)N2CCN(c3cccc(C)c3C)CC2)c2cc(OC)c(OC)cc2c1=O	-9%	·	·	·	·
Cc1ccn2c(=O)c(C(=O)NCCc3ccc(S(N)(=O)=O)cc3)c(O)nc2c1	6%	·	·	·	·
COc1ccc2c(c1)c1c(c(=O)n(-c3ccc(F)c(Cl)c3)c(=O)n1Cc1ccccc1F)n2C	10%	·	·	·	·
CC(C)=CC(=O)Nc1ccc(Cl)cc1	3.2µM*	10%	-10%	1%	0
COc1ccc2nc(Cl)c(/C=N/Nc3ccccn3)cc2c1	3.2µM*	17%	3%	-6%	-2
Cc1cc(C(=O)Nc2ccc([N+](=O)[O-])cn2)cs1	3.2µM*	·	3%	-15%	1
CNc1nc(-c2ccc3c(c2)CCN3C(=O)CC(C)(C)C)c(C)s1	11µM*	-2%	2%	-4%	1
SMILES	BRCA1 expr act	p53 reactivator	TCR act	uPA generation	IL-2 act
O=C(NCC(=O)N1CC=C(c2ccccc2)CC1)c1ccc(OC(F)F)cc1	-48%	0%	0%	?	0
O=S(=O)(NCc1ccccc1)c1ccc(-c2cnc(C3CC3)o2)cc1	-33%	-4%	-1%	5.6µM*	0
Cc1nc(-c2ccc3c(c2)OCCCO3)cs1	2.5µM*	7%	-9%	-5%	-1
Cc1ccc2c(c1)COc1c3ccc(C(=O)N4CCCCC4)cc3nn1-2	4.5µM*	20%	-7%	-14%	0
O=C(O)COc1ccc2occ(C(=O)c3ccccc3)c2c1	-11%	3%	-8%	2%	-3
CNC(=O)c1c(NC(=O)c2ccc(S(=O)(=O)N3CCCCC3)cc2)sc2c1CCN(C(C)C)C2	-22%	19%	-5%	-17%	0
COc1ccccc1NC(=O)c1ccc(NC(=O)C2CC2)cc1	1%	·	·	2%	0
